From PubChem
TEAD-YAP inh – TEAD-YAP interaction inhibition, primary screen, TEAD-YAP interaction inhibitor project, luminescence, HEK-TIYL cells; 1.4% of 640,000 active; inhibition, % at 9.12 µM; TEAD-Gal4/YAP UAS-luciferase luminescence; AID 1259422, 2018; in the data active = inhibition above about 32%
FBW7 activator – FBW7 E3 ligase activators, primary screen, biochemical, AlphaScreen, human; F-box/WD repeat-containing protein 7 (Homo sapiens), Q969H0; 0.13% of 650,000 active; AlphaScreen FBW7–phospho-cyclin E peptide binding, activator screen; normalized activity (activation), % at 26.1 µM; AID 1259310, 2017; in the data active = normalized activity above about 1.9%;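 note: purified mutant Fbw7 with reduced substrate affinity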
GPR151 ag – activators of human GPR151, primary screen, cell-based, PathHunter beta-arrestin, luminescence. G-protein coupled receptor 151 (Homo sapiens), Q8TDV0. PathHunter beta-arrestin GPR151 cells. activation, % at 11.2 µM. 1% of 650,000 active. AID 1508602, 2020; in the data active = activation above about 4.9%
MITF inh – MITF inhibitors, primary screen, biochemical, AlphaScreen, human | Microphthalmia-associated transcription factor (Homo sapiens), O75030 | AlphaScreen MITF homodimerization, bead proximity signal | inhibition, % at 2.6 µM | 0.91% of 650,000 active; in the data active = inhibition above about 50%
GPR151 confirm – GPR151 activators, triplicate retest, confirmation, cell-based, PathHunter beta-arrestin, luminescence | shares compounds with GPR151 ag | GPR151 PathHunter beta-arrestin cells, 90 min; % of EA-reagent control over plate median | activation, % at 11.2 µM | 6,700 tested, under 10 active | AID 1508609, 2020;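 active = mean percent activation across replicates above the confirmation screen cutoff of 4.91%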
GPR119 counter – GPR119 activators in beta-arrestin cells, counter-screen for GPR151 activator project, cell-based, PathHunter beta-arrestin, luminescence, triplicate | shares compounds with GPR151 ag | 90 min; 0 = compound-well median, 100 = enzyme-acceptor control | activation, % at 11.2 µM | 0.3% of 6,700 active | AID 1508611, 2020;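 active = mean percent activation in the counterscreen above 29.09%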;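 note: counterscreen on off-target GPR119 to flag nonselective hits from the GPR151 activator screen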
Target sequence (Q8TDV5 whole entry, looked up): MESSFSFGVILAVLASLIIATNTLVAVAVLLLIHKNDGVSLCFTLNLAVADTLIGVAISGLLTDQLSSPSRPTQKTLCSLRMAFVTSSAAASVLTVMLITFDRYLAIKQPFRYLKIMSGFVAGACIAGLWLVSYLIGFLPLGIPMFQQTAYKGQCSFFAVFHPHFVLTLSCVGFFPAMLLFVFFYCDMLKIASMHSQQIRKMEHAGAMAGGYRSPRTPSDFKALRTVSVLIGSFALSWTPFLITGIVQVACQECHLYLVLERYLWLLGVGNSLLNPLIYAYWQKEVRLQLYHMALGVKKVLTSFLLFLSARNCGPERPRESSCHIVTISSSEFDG
Of the large screens only hits and unclear results are named; the others gave an inactive call (follow-up assays come after a bar, where shown). A selection: hits, their analogues and other compounds. The true share with any hit is near 3.4%.

Cc1csc(SCc2csc(CC(=O)Nc3ccccc3C)n2)n1	none
COc1ccc(-c2noc(CN3CCN(c4ccccc4)CC3C)n2)c(OC)c1OC (stereo unspecified)	GPR151 ag 4.9 | GPR151 confirm inactive | GPR119 counter inactive
CS(=O)(=O)Nc1nc(CC(=O)O)cs1	GPR151 ag 5.2 | GPR151 confirm inactive | GPR119 counter inactive
COc1ccccc1NC(=O)c1ccc(SCC(=O)NCc2ccccc2)c([N+](=O)[O-])c1	none
O=[N+]([O-])c1cccc(S(=O)(=O)NCc2ccc(F)cc2)c1	GPR151 ag 9.0 | GPR151 confirm inactive | GPR119 counter inactive
CCC(C)C(=O)Nc1ncc2c(n1)CC(C)(C)CC2=O (stereo unspecified)	none
O=C(COc1ccccc1-c1ccccc1)NNC(=O)COc1ccccc1[N+](=O)[O-]	GPR151 ag 7.1 | GPR151 confirm inactive | GPR119 counter inactive
CCSCCOC(=O)C1=C(C)NC2=C(C(=O)CC(c3cccs3)C2)C1c1ccc(F)cc1 (stereo unspecified)	none
O=C(Nc1cccc(NCc2ccc3c(c2)OCO3)c1)c1ccccc1Cl	none
CCC1(c2ccc(F)cc2)NC(=O)N(Cc2ccccc2C#N)C1=O (stereo unspecified)	GPR151 ag 5.7 | GPR151 confirm inactive | GPR119 counter inactive
O=C(Nc1cccc(Br)c1)c1ccccc1F	none
Cc1nn(C(=O)Cn2ccc([N+](=O)[O-])n2)c(C)c1I	GPR151 ag 5.3 | GPR151 confirm inactive | GPR119 counter inactive
COc1ccc(CN2CCc3nnc(C(C)NC(=O)C4CC4)n3CC2)cc1OC (stereo unspecified)	none
CCOc1ccccc1N1CCN(S(=O)(=O)c2ccccc2[N+](=O)[O-])CC1	GPR151 ag 5.7 | GPR151 confirm inactive | GPR119 counter inactive
NC(=O)c1cc(NC(=O)COC(=O)c2ccccc2CCc2ccccc2)cc(C(N)=O)c1	none
O=C(Nc1cc(Oc2ccc(F)cc2F)cc([N+](=O)[O-])c1)c1oc(=O)c2ccccc2c1-c1ccccc1	GPR151 ag 5.5 | GPR151 confirm inactive | GPR119 counter inactive
COCCNC(=O)c1ccc(CN2CCC(Cc3ccccc3)CC2)cc1	GPR151 ag 5.0 | GPR151 confirm inactive | GPR119 counter inactive
N#Cc1c(NC(=O)CCc2ccccc2)sc2c1CCCCCC2	none
CC(=O)Nc1nnc(SCC(=O)Nc2cccc(Cl)c2C)s1	GPR151 ag 8.7 | GPR151 confirm inactive | GPR119 counter inactive
COc1cc(Nc2ncnc3c2nc(Nc2cccc(N(C)C)c2)n3C(C)C)cc(OC)c1OC	none
O=C1CCC(=O)N1OCCCOc1cccc(C(F)(F)F)c1	none
CC(=O)Nc1ccc(S(=O)(=O)N(C)CCOCc2ccccc2)cc1	GPR151 ag 5.4 | GPR151 confirm inactive | GPR119 counter inactive
CC(C)C(=O)Nc1cccc(C(=O)N2CCCc3ccccc32)c1	GPR151 ag 6.5 | GPR151 confirm inactive | GPR119 counter inactive
O=C(Nc1cccc(N2CCC(NCc3cccc(-n4cccn4)c3)CC2)c1)C1CC1	none
COc1cccc(N2C(=O)CC(SC(N)=Nc3ccccc3)C2=O)c1 (stereo unspecified)	GPR151 ag 10.0 | GPR151 confirm inactive | GPR119 counter inactive
COc1ccc(C(Nc2cccc(C)n2)c2ccc3cccnc3c2O)cc1 (stereo unspecified)	TEAD-YAP inh 88, GPR151 ag 6.7 | GPR151 confirm inactive | GPR119 counter inactive
CCOc1ccc(N2CC(C(=O)N3CCC4(CC3)NC(=O)c3ccccc3N4)CC2=O)cc1 (stereo unspecified)	GPR151 ag 5.1 | GPR151 confirm inactive | GPR119 counter inactive
CCCNc1ccnc2c(-c3cccc(C(C)=O)c3)cnn12	none
Cc1cc(NC(=O)NC(=O)c2ccc(Cl)c(Cl)c2)n[nH]1	GPR151 ag 6.6 | GPR151 confirm inactive | GPR119 counter inactive
CCOc1ccc(-n2ccnc2SCC(=O)N2CCc3ccccc32)cc1	none
CC(=O)Nc1ccc(Nc2nc(-c3ccccc3)nc3c2ncn3-c2ccccc2)cc1	none
C1=C(c2nc3ccc(-c4ccncc4)cc3[nH]2)CCOc2ccccc21	GPR151 ag 10.0 | GPR151 confirm inactive | GPR119 counter inactive
CC1=NN(c2ccc(C)cc2)C(=O)/C1=C/c1ccc2c(c1)OCO2	GPR151 ag 5.3 | GPR151 confirm inactive | GPR119 counter inactive
CCOc1cccc(C2CC(c3ccc(CC)cc3)=NC(C(C)C)N2)c1O (stereo unspecified)	none
COc1cccc(-c2nc(C3CCCN3C(=O)CCCC(=O)O)n3ccccc23)c1 (stereo unspecified)	GPR151 ag 5.7 | GPR151 confirm inactive | GPR119 counter inactive
Cc1cc(C)nc(/N=C(\N)Nc2ccc3ncccc3c2)n1	none
Nc1cccc(-c2cnc3ccc(NC4CCOCC4)nn23)c1	none
Nn1c(SCC(=O)Nc2ccc(OCc3ccccc3)cc2)nnc1-c1ccco1	GPR151 ag 5.0 | GPR151 confirm inactive | GPR119 counter inactive
Cc1sc2nc(C3CC3)nc(SCC(N)=O)c2c1C	GPR151 ag 6.8 | GPR151 confirm inactive | GPR119 counter inactive
Cc1cccc(CSc2nnc(CNC(=O)c3ccc(F)cc3)o2)c1	none
Cc1onc(-c2ccccc2Cl)c1C(=O)N1CCN(C2=NN=C(c3ccccc3)CS2)CC1	none
COc1cc(CN2CCN(c3ccccc3Cl)CC2)cc2c1OCO2	GPR151 ag 5.5 | GPR151 confirm inactive | GPR119 counter inactive
COc1ccccc1-n1c(SCC(=O)Nc2ccc(C)cc2)nnc1-c1ccncc1	none
Nc1ccc(S(=O)(=O)NCc2ccncc2)cc1	none
CC(=O)N1CC(C)Sc2cc(S(=O)(=O)NCc3ccc4c(c3)OCO4)ccc21 (stereo unspecified)	GPR151 ag 5.1 | GPR151 confirm inactive | GPR119 counter inactive
CC(C)COCC(O)CCC(=O)NNC(=S)Nc1ccccc1 (stereo unspecified)	GPR151 ag 6.5 | GPR151 confirm inactive | GPR119 counter inactive
O=S(=O)(NCC1CCCN(Cc2ccccn2)C1)c1cccc2cccnc12 (stereo unspecified)	none
O=C(NC1CCS(=O)(=O)C1)/C(=C/c1cn(-c2ccccc2)nc1-c1cccs1)NC(=O)c1ccccc1 (stereo unspecified)	GPR151 ag 5.8 | GPR151 confirm inactive | GPR119 counter inactive
Cc1ccc(N(CC(=O)NCc2ccccc2C)S(C)(=O)=O)cc1C	none
COc1cccc(C(=O)N[C@H]2C[C@H]3C(=O)N[C@@H](CCCCN)C(=O)N3C2)c1	GPR151 ag 5.8 | GPR151 confirm inactive | GPR119 counter inactive
Cc1ccc(OCC(=O)N/N=C\c2cccn2C)c([N+](=O)[O-])c1	GPR151 ag 5.3 | GPR151 confirm inactive | GPR119 counter inactive
CN(C)c1cccc(C(=O)OCC(=O)c2cc3ccccc3o2)c1	GPR151 ag 5.2 | GPR151 confirm inactive | GPR119 counter inactive
O=C1NC(=S)S/C1=C\c1ccc(I)o1	none
O=C(O)CCCC(=O)Nc1nc(-c2ccccc2)cs1	none
